Here are results for 10 molecules from PubChem BioAssay (NCATS).

Common to all, as to assay: qHTS profiling for inhibitors of Plasmodium falciparum proliferation (AID 504749); note: nearly all actives have a fitted effect of over 60% in size;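 for activity, negative = inhibition: 0% = DMSO vehicle and full inhibition = artemisinin control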
Conditions in all cases: P. falciparum in erythrocytes, SYBR Green DNA, 72 h; series mostly up to 28.7 µM
(In general: Quantitative high-throughput screening tests each substance at several concentrations.)

One assay deals with CP262. The essentials: (§1)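 Quantitative HTS: compounds pinned into medium, infected erythrocytes added (0.3% parasitemia, 2.5% hematocrit), 72 h culture at 37 C under 5% CO2. Saponin/Triton lysis with SYBR Green I, overnight RT, then fluorescence read.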
The test system of another assay is CP265. The procedure, abridged: as §1
For a further assay, the system named is CP266. The essentials:
as §1

The test system of the next assay is CP286. The essentials:
as §1

The subject of the next assay is CP305. The essentials: as §1
The test system of the next assay is CP315. The procedure, abridged:
as §1

A further assay has as its system CP325. The essentials:
as §1

The subject of the next assay is CP335. The procedure, abridged:
as §1

For another assay, the system named is DFO2036. The essentials:
as §1

A further assay has as its system DIV17. The procedure, abridged: as §1
For another assay, the system named is DIV30. The procedure, abridged:
as §1

The next assay has as its system Dd2. The essentials:
as §1

The next assay has as its system ECU. The procedure, abridged: as §1
For another assay, the system named is FAB9. The procedure, abridged:
as §1

The next assay deals with CP268. The essentials:
as §1

Another assay deals with CP269. The procedure, abridged: as §1
For another assay, the system named is CP291. The essentials:
as §1

The subject of another assay is CP297. The procedure, abridged: as §1
The next assay relates to CP329. The procedure, abridged: as §1
The subject of a further assay is DIV14. The essentials: as §1

Inconclusive results are not listed. Unmarked numbers belong to inactive results. Active and inactive are the calls of the source. Calls come from the whole dose curve; as a rule, active = well fitted inhibition curve with a large enough effect; inconclusive = small, poorly fitted or top-dose-only effect; inactive = flat fitted curve, though single readings scatter.
Potency is the fitted concentration of half-maximal effect.

`CC(C)c1cccc(C(C)C)c1O`: the Potency entry in the assay on CP262, in the assay on CP265, in the assay with CP286, in the assay with CP305, in the assay on CP315 and with CP325 was “inactive” in each case. In addition, the Potency result with CP335, in the assay with DFO2036, in the assay on DIV17, with DIV30, with Dd2 and in the assay on ECU was “inactive” in each case. Besides, in the assay with FAB9, the Potency result was “inactive”. Also, the call with CP266 was inactive.
Turning to `Cc1nnc2n1-c1ccc(Cl)cc1C(c1ccccc1)=NC2`, the Potency result in the assay on CP262, in the assay on CP265, in the assay on CP268, in the assay on CP269, with CP286 and in the assay with CP291 was “inactive” in each case. Besides, the Potency entry in the assay with CP297, in the assay with CP305, with CP315, in the assay with CP325, in the assay with CP329 and with DFO2036 was “inactive” in each case. For the same molecule, the Potency result in the assay with DIV14, in the assay with DIV17, in the assay with Dd2, in the assay on ECU and in the assay with FAB9 was “inactive” throughout. In addition, the call in the assay with CP266 was inactive.
Turning to `CCCC(C)(COC(N)=O)COC(N)=O`, the Potency result with CP262, in the assay on CP265, with CP268, in the assay on CP269, in the assay with CP286 and with CP297 was “inactive” in each case. The Potency entry in the assay with CP305, in the assay on CP315, in the assay on CP325, with CP329, with CP335 and in the assay with DFO2036 was “inactive” in each case. Moreover, the Potency entry with DIV14, in the assay on DIV17, in the assay with DIV30, with Dd2, in the assay with ECU and in the assay with FAB9 was “inactive” in each case. The call with CP266 was inactive.
Regarding `COC1CC(=C(c2cccs2)c2cccs2)C[N+](C)(C)C1` (stereo not given), the Potency is 4.47 µM (active) in the assay on CP265; 10.7 µM (active) with CP269; 11.2 µM (active) in the assay with CP286; 6.01 µM (active) in the assay with CP335; 5.62 µM (active) with DFO2036; 8.91 µM (active) in the assay with ECU.
Turning to `CCCCC/C=C\C/C=C\C/C=C\C/C=C\CCCC(=O)NCC(=O)O`, the activity, negative = inhibition in the assay on CP262 is 2.09% [at 2.67 µM]; in the assay on CP265, 2.88% [at 2.67 µM]; in the assay on CP268, -7.02% [at 2.67 µM]; with CP269 it was 0.824% [at 2.67 µM]; in the assay with CP286, 0.0979% [at 2.67 µM]; with CP291, -4.76% [at 2.67 µM]. Besides, the activity, negative = inhibition with CP297 was -4.97% [at 2.67 µM]; in the assay on CP305 it was 3.97% [at 2.67 µM]; in the assay with CP315, -5.37% [at 2.67 µM]; in the assay on CP325, 2.88% [at 2.67 µM]; in the assay on CP329, 5.14% [at 2.67 µM]; in the assay with CP335 it was 3% [at 2.67 µM]. In addition, the activity, negative = inhibition is 8.68% [at 2.67 µM] in the assay on DFO2036; 7.6% [at 2.67 µM] in the assay with DIV14; 1.26% [at 2.67 µM] in the assay with DIV17; -7.28% [at 2.67 µM] with DIV30; 0.222% [at 2.67 µM] in the assay on Dd2; -2.86% [at 2.67 µM] with ECU. Further, in the assay with FAB9, the activity, negative = inhibition is 0.295% [at 2.67 µM].
As for `CC(C)(C)NCC(O)c1cc(Cl)c(N)c(C(F)(F)F)c1` (stereo not given), the Potency with CP265 is 8.91 µM (active); with CP297 it was 15.1 µM (active); in the assay on DFO2036 it was 5.01 µM (active); in the assay with DIV14, 6.01 µM (active); with DIV17, 7.57 µM (active); with Dd2, 12.6 µM (active). Also, in the assay on ECU, the Potency is 5.01 µM (active). Further, the call in the assay on CP266 was inactive. Also, the Potency result in the assay on CP315, in the assay with CP329 and in the assay on FAB9 was “inactive” throughout.
As for `CC(C)(C)NCC(O)c1ccccc1Cl` (stereo not given), the Potency entry in the assay on CP262, with CP265, in the assay on CP268, in the assay on CP269, in the assay on CP286 and in the assay with CP291 was “inactive” throughout. Moreover, the Potency entry with CP305, in the assay on CP315, in the assay on CP325, in the assay with CP329, in the assay on DFO2036 and in the assay with FAB9 was “inactive” throughout. For the same molecule, the Potency in the assay on CP297 is 13.5 µM (active); in the assay on DIV14, 8.49 µM (active); with DIV17, 6.01 µM (active); in the assay on Dd2, 11.2 µM (active).
With `Clc1cccc(SC2CCNCC2)n1`, the Potency result with CP262, in the assay with CP265, in the assay with CP268, in the assay on CP269, with CP286 and with CP297 was “inactive” in each case. Further, the Potency result in the assay on CP305, in the assay with CP315, in the assay with CP325, in the assay with CP329, in the assay on CP335 and with DFO2036 was “inactive” in each case. Moreover, the Potency result in the assay on DIV14, in the assay with DIV17, in the assay with DIV30, in the assay on Dd2, in the assay with ECU and in the assay with FAB9 was “inactive” each time. The result in the assay on CP266 was inactive.
Consider `COC(=O)C(c1ccccc1)C1CCCCN1` (stereo not given), for which the Potency entry in the assay on CP265, in the assay with CP268, in the assay on CP269, in the assay with CP286, in the assay on CP297 and with CP305 was “inactive” throughout. Also, the Potency entry with CP315, with CP325, in the assay with CP329, in the assay on CP335, with DFO2036 and in the assay on DIV30 was “inactive” each time. The Potency entry in the assay with ECU and in the assay with FAB9 was “inactive” each time. In the assay on CP266, the result was inactive.
Turning to `O=C(N/N=C/c1ccc([N+](=O)[O-])o1)c1cc([N+](=O)[O-])cc([N+](=O)[O-])c1O`, the Potency in the assay with CP265 is 2.24 µM (active); in the assay on DFO2036, 3.98 µM (active). Besides, the Potency result with DIV14 was “inactive”.
